Source: the supplement of paper PMC4188521

These targets were tested with CCc1cnn2c(NCc3ccc[n+]([O-])c3)cc(N3CCCC[C@H]3CCO)nc12 [dinaciclib] (assay: cell viability remaining relative to DMSO control; higher = less cytotoxic (more viable cells)). Conditions: 100 nM; 24 h.
Experimental: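 Solid tumor cell lines were treated with dinaciclib (100 nM) for 24 hr. Viability was measured by CellTiter-Glo ATP luminescence and expressed as % of DMSO-treated control wells (mean of 2-6 plates, triplicate wells per plate).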

**Q.** With G361 as the target, how does the cell viability remaining read?
**A.** The cell viability remaining was 4.9%.

**Q.** For BT549, which cell viability remaining is on record?
**A.** The cell viability remaining was 51.3%.

**Q.** 769P was tested. Which cell viability remaining did it give?
**A.** The cell viability remaining was 57.5%.

**Q.** With CALU1 as the target, how does the cell viability remaining read?
**A.** The cell viability remaining was 78.1%.

**Q.** With CHAGOK1 as the target, how does the cell viability remaining read?
**A.** Its cell viability remaining is 52.5%.

**Q.** With SKLMS1 as the target, how does the cell viability remaining read?
**A.** Its cell viability remaining is 82.9%.

**Q.** For SNU1, which cell viability remaining is on record?
**A.** The cell viability remaining was 50.8%.

**Q.** For EFE184, which cell viability remaining is on record?
**A.** Its cell viability remaining is 93.1%.

**Q.** For HS839T, which cell viability remaining is on record?
**A.** The cell viability remaining was 97.6%.

**Q.** OE33 was tested. Which cell viability remaining did it give?
**A.** The cell viability remaining was 51.6%.

**Q.** How did the cell viability remaining turn out when RPMI7951 was run?
**A.** Its cell viability remaining is 45.3%.

**Q.** With SH4 as the target, how does the cell viability remaining read?
**A.** The cell viability remaining was 64.5%.

**Q.** For SCC25, which cell viability remaining is on record?
**A.** The cell viability remaining was 20.5%.

**Q.** For SKNFI, which cell viability remaining is on record?
**A.** Its cell viability remaining is 24.1%.

**Q.** SW1088 was tested. Which cell viability remaining did it give?
**A.** The cell viability remaining was 58%.

**Q.** With DU145 as the target, how does the cell viability remaining read?
**A.** The cell viability remaining was 81.7%.

**Q.** For DLD1, which cell viability remaining is on record?
**A.** Its cell viability remaining is 46.8%.

**Q.** Which cell viability remaining does the source give for SKNAS here?
**A.** The cell viability remaining was 35%.

**Q.** Which cell viability remaining does the source give for H2228 here?
**A.** Its cell viability remaining is 36.4%.

**Q.** With SCC4 as the target, how does the cell viability remaining read?
**A.** The cell viability remaining was 66.5%.

**Q.** How did the cell viability remaining turn out when AN3CA was run?
**A.** The cell viability remaining was 13.9%.

**Q.** With A172 as the target, how does the cell viability remaining read?
**A.** The cell viability remaining was 73.1%.

**Q.** For H146, which cell viability remaining is on record?
**A.** The cell viability remaining was 86.5%.

**Q.** Which cell viability remaining does the source give for SJSA1 here?
**A.** Its cell viability remaining is 66.7%.

**Q.** COLO201 was tested. Which cell viability remaining did it give?
**A.** Its cell viability remaining is 67.8%.

**Q.** For COLO792, which cell viability remaining is on record?
**A.** Its cell viability remaining is 8.9%.

**Q.** Which cell viability remaining does the source give for SKLU1 here?
**A.** The cell viability remaining was 82.6%.

**Q.** With T98G as the target, how does the cell viability remaining read?
**A.** The cell viability remaining was 53.4%.

**Q.** SU8686 was tested. Which cell viability remaining did it give?
**A.** The cell viability remaining was 48.9%.

**Q.** For A204, which cell viability remaining is on record?
**A.** The cell viability remaining was 40.8%.

**Q.** With OVTOKO as the target, how does the cell viability remaining read?
**A.** Its cell viability remaining is 95.4%.

**Q.** How did the cell viability remaining turn out when MALME3M was run?
**A.** The cell viability remaining was 54.4%.

**Q.** With H441 as the target, how does the cell viability remaining read?
**A.** Its cell viability remaining is 73.4%.

**Q.** OVISE was tested. Which cell viability remaining did it give?
**A.** Its cell viability remaining is 94.6%.

**Q.** Which cell viability remaining does the source give for HS294T here?
**A.** The cell viability remaining was 52.6%.

**Q.** Which cell viability remaining does the source give for COLO684 here?
**A.** The cell viability remaining was 85.6%.

**Q.** CAMA1 was tested. Which cell viability remaining did it give?
**A.** Its cell viability remaining is 51.8%.

**Q.** RL952 was tested. Which cell viability remaining did it give?
**A.** Its cell viability remaining is 33.4%.

**Q.** SKOV3 was tested. Which cell viability remaining did it give?
**A.** The cell viability remaining was 81.1%.

**Q.** Which cell viability remaining does the source give for SW620 here?
**A.** Its cell viability remaining is 58.5%.
